HMGR II inh – blocks class II HMG-CoA reductase of Enterococcus faecalis. purified E. faecalis HMGR, NADPH absorbance 340 nm kinetic. inhibition, % at 10 µM. 190,000 tested, 0.41% active. AID 1066;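 active = inhibition above a set limit, the median over all tested compounds plus 3 SD, cut at about 9.5% in these data; inconclusive = no clear call, values can overlap the other calls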;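 note: enzyme runs in reverse so mevalonate oxidation gives rising NADPH absorbance; 0% = complete reaction with DMSO and 100% = background rate lacking mevalonate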
zVAD death inh – L929 zVAD cell death inhibition | L929 zVAD necroptosis rescue, ATP luminescence, 24 h; with zVAD 60 µM | viability rescue, % at 10 µM | 220,000 tested, 0.38% active | AID 1377;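 active = activation, scaled between plate controls, above about 75%, limit read from the data; inactive = activation under that limit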;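 note: 0% = zVAD with DMSO and 100% = DMSO alone without zVAD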
TNF necrop inh – blocks TNF-alpha induced death of Jurkat FADD-/- cells. AID 463075. 220,000 tested, 0.068% active. activation (protection from cell death), % at 10 µM. Jurkat FADD-/- TNF necroptosis rescue, ATP luminescence, 24 h; 0 = TNF only, 100 = no-TNF cells;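 active = activation, meaning protection from cell death, of at least 50% relative to plate controls; inactive = activation below 50%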;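 note: necroptosis triggered by 40 ng/mL TNF-alpha added together with compound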
Calpain2 inh – blocks pig calpain II enzyme activity | 220,000 tested, 0.37% active | inhibition, % at 16 µM | purified calpain II, fluorogenic peptide substrate, 30 min;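 active = inhibition above about 50%, limit read from the data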
14-3-3 Bad PPI – disrupts binding of bovine 14-3-3 zeta to phospho-Bad peptide | P63103 | TR-FRET 14-3-3zeta/Dy647-pBad peptide displacement, 1 h | inhibition, % at 21.7 µM | 220,000 tested, 0.71% active | AID 781;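 active = inhibition above about 70%, limit read from the data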;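 note: 0% = full 14-3-3 plus peptide FRET controls and 100% = background without 14-3-3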
Target sequence (P63103 whole entry, looked up): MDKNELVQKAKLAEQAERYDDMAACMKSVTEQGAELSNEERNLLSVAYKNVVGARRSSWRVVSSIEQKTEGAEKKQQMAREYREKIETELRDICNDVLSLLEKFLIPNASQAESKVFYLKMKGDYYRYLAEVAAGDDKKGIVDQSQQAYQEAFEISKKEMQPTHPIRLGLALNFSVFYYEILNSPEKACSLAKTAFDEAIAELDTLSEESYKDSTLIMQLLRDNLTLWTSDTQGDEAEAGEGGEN
ROMK primary – human ROMK K+ channel modulation, primary screen | 130,000 tested, 2% active | Tet-inducible ROMK, thallium flux fluorescence; actives lie on both sides | B-score at 10 µM | P48048 | AID 1918;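 active = signal ratio slope over the read window, or its plate-corrected B-score, at least 3 SD from the plate mean, either direction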;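 note: B-score of the F/F0 ratio slope over 7 to 12 s after thallium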
ROMK hit retest – retested hit modulating human ROMK potassium channel; shares compounds with ROMK primary; ROMK thallium flux, fluorescence ratio; hits give low values; normalized thallium flux (F/F0 slope) at 10 µM; 3,000 tested, 54% active; AID 1917;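 active = Flux at 10 µM at least 3 SD below or above vehicle control mean in one or both replicates; inconclusive = no clear call, values can overlap the other calls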
* marks the source's active call; other numbers are inactive results; i = inactive; ? = inconclusive; nt = no result shown. Hits are enriched below; roughly 3% of the tested compounds scored in any of these assays.

SMILES | HMGR II inh | zVAD death inh | TNF necrop inh | Calpain2 inh | 14-3-3 Bad PPI | ROMK primary | ROMK hit retest
C=CCNCCCCOc1c(Cl)cc(C)cc1Br | -14 | 0 | -7 | -11 | 27 | nt | nt
O=C(c1ccccc1Cl)N(Cc1ccc(Br)cc1)N1C(=O)CCCC1=O | -8 | 1 | 0 | 8 | -4 | nt | nt
Cc1ccccc1N(CC(=O)NC1CCCC1)C(=O)c1csnn1 | -3 | 0 | 1 | 4 | 0 | 1.3* | ?
Cc1ccsc1/C=C1\SC(N)=NC1=O | -9 | 0 | -3 | -8 | -17 | -0.43 | nt
Fc1ccc(-c2nn(-c3ccccc3)cc2CNCc2ccccc2)cc1 | 0 | 2 | 8 | 0 | -2 | -2.6* | 0.047*
CC1(C)CC(=O)C2=C(C1)N(CCN1CCOCC1)C1=C(C(=O)CC(C)(C)C1)C2c1cccc(Cl)c1 | -3 | -1 | -2 | i | -3 | -3* | 0.052*
COC(=O)Cn1c(=NC(=O)c2nc3ccccc3s2)sc2cc(S(C)(=O)=O)ccc21 | -1 | 0 | 1 | -99 | -12 | 0.47 | nt
Cc1cc(C)n(-c2nc3nonc3nc2Nc2cccc(C)c2C)n1 | -5 | 0 | -3 | -40 | 1 | -3.9* | 0.053*
C=CCNCCCCOc1ccccc1-c1ccccc1 | 2 | 0 | 3 | 9 | -9 | -3* | 0.062*
CCC(=O)Nc1cccc(C(=O)/C=C/c2cccs2)c1 | -5 | 1 | -6 | 42 | 4 | -1.4 | 0.069*
CNC(=O)CCCc1nc(-c2ccccc2Cl)no1 | -1 | 1 | 0 | 22 | -16 | 3.1* | 0.072
COc1cc(/C=C2\CC/C(=C\c3ccc(OCCO)c(OC)c3)C2=O)ccc1OCCO | -4 | 42 | -3 | -169 | -12 | -2.4* | ?
COc1ccccc1C(=O)C1CCCN(C(=O)c2snnc2C)C1 (centres undefined) | 0 | -1 | 1 | 2 | -1 | -0.61 | nt
CCC(C)(C)n1nnnc1C(C(C)C)N(CCN1CCOCC1)Cc1cc2cccc(C)c2[nH]c1=O (centres undefined) | -2 | 0 | -1 | -37 | 1 | -2.9* | 0.055*
O=c1ncn(-c2ccccc2F)c2ncccc12 | 3 | 0 | -1 | 18 | 5 | -0.51 | nt
Cc1ccc(C)c(-n2c3nc(=O)n(C)c(=O)c-3cc3ccccc32)c1 | nt | 1 | 0 | -334 | 31 | 0.34 | nt
CC1=NN(c2ccccc2)C(=O)/C1=C/C=C/C=C/N(C)C | -6 | 1 | -6 | 33 | -22 | -2.4* | 0.065*
O=C1c2cccc3cc([N+](=O)[O-])cc(c23)C(=O)N1CCN1CCCC1 | nt | 20 | -28 | 0 | 30 | 0.29 | nt
O=C(CCl)NC(Cc1ccccc1)c1ccccc1 (centres undefined) | 2 | 2 | -2 | -15 | 1 | -0.4 | 0.087
Cc1ccccc1NC(=O)CS(=O)(=O)c1cn(CC(=O)N2CCOCC2)c2ccccc12 | -4 | 1 | 0 | -22 | -4 | 2* | 0.073
O=C(CCc1ccc(S(=O)(=O)N2CCOCC2)cc1)N1CCN(Cc2ccc3c(c2)OCO3)CC1 | 0 | 1 | 1 | -46 | -13 | -0.49 | nt
O=C(COC(=O)c1ccc(Cl)nc1)c1ccc2c(c1)OCCO2 | -4 | 3 | 0 | -17 | -3 | -2.2* | 0.072
Cc1csc2c(N3CCC(C(=O)O)CC3)ncnc12 | nt | 1 | 1 | -21 | 4 | -0.59 | nt
CCNC(=S)SCCOc1ccccc1C | -2 | 0 | -3 | 2 | -18 | -0.075 | nt
N#C/C(=C\c1cccnc1)C(=O)Nc1ccccc1 | -4 | 0 | 0 | -5 | -1 | -4.2* | 0.053*
Cc1nnc(SCc2nnc(-c3cccs3)o2)n1Cc1ccccc1 | 0 | 0 | -2 | 11 | -9 | 1.2 | nt
Oc1ccc(Nc2nc(NCC3CCCO3)c3ccccc3n2)cc1 (centres undefined) | -11 | 2 | 0 | -20 | 13 | -5.5* | 0.055*
CCN1CCN(CCNC(=O)c2ccc3c(c2)N(Cc2ccc(F)cc2)C(=O)/C(=C/c2ccccc2)S3)CC1 | -4 | -3 | -17 | -133 | 52 | -3.1* | 0.073

Screens: PubChem, several laboratories
